Measured values taken from PubChem BioAssay (Tox21).
Where “and” joins values, the source holds several entries; their conditions need not be identical. Identical values can stand only once. Records with an inconclusive call do not appear. Where a call stands in place of a potency, no number is given. The source holds several records for some structures; these can differ, active in one and inactive in another. Calls of active or inactive are those of the source. Calls come from the whole dose curve.

experiment: qHTS assay for small molecule disruptors of the mitochondrial membrane potential - cell viability (AID 720634); details: HepG2 viability, ATP luminescence (CellTiter-Glo), 1 h; series mostly up to 83.2 µM; note: nearly all actives have a fitted effect of over 20% in size
From the text: U.S. Tox21 Program National Center for Advancing Translational Sciences [NCATS] NIH Chemical Genomics Center [NCGC] U.S. Environmental Protection Agency [EPA] National Institutes of Environmental Health Sciences [NIEHS] National Toxicology Program [NTP] U.S. Food and Drug Administration [FDA] Tox21 Assay Overview: Mitochondrial membrane potential (MMP), one of the parameters for mitochondrial function, is generated by mitochondrial electron transport chain that creates an electrochemical gradient by a series of redox reactions. This gradient drives the synthesis of ATP, a crucial molecule for various cellular processes. Measuring MMP in living cells is commonly used to assess the effect of chemicals on mitochondrial function; decreases in MMP can be detected using lipophilic cationic fluorescent dyes. […] The dye accumulates in the mitochondria of healthy cells as aggregates, with red fluorescence. The mitochondrial potential decreases and the dye could not accumulate in the mitochondria and remains in the cytoplasm in monomers, with green fluorescence. In addition to the mitochondrial potential assay, these cells were also used to test the cytotoxicity by determining the cell viability in the culture based on the quantitation of ATP present. The cytotoxicity was measured in the same assay well of MMP assay.
Tox21 Assay Protocol Summary: 2,000 HepG2 cells in 5 uL/well were dispensed into black, clear-bottom 1536-well plates using a Multidrop Combi (Thermo Scientific) dispenser. The assay plates were incubated for an overnight at 37 C to allow cells to attach to the wells, followed by the transfer of 23 nL compound or DMSO vehicle by a pin tool (Kalypsys). The plates were incubated for 1 hr at 37 C and 5% CO2, followed by the addition of 5 uL of 2X m-MPI dye into each well using Flying Reagent Dispenser (Aurora Discovery) and then CellTiter-Glo reagent was added at 4 uL/well and incubated 30 min at room temperature. Then luminescence intensity was quantified on a ViewLux CCD-based plate reader.
Potency is the fitted concentration of half-maximal effect.

Compound	Potency
COc1ccccc1/C=C/C=O	inactive
O=P(O)(O)O	inactive
C=C(C)C(=O)OCCOC(=O)C(=C)C	inactive
COc1cc([C@@H]2c3cc4c(cc3[C@H](O)[C@H]3COC(=O)[C@H]23)OCO4)cc(OC)c1OC	inactive
CCCCOCCOCCO	inactive
C=CC(C)(CCC=C(C)C)OC(C)=O (stereo not given)	inactive
COc1cccc2c1C(=O)c1c(O)c3c(c(O)c1C2=O)C[C@@](O)(C(=O)CO)C[C@@H]3O[C@H]1C[C@H](N)[C@H](O)[C@H](C)O1	inactive
Cc1cccc(C(=O)O)c1	inactive
CC(C)OB(OC(C)C)OC(C)C	inactive
COc1ccc(C(=O)CC(=O)c2ccc(C(C)(C)C)cc2)cc1	inactive and 18.5 µM (active)
CC(C)OC=O	inactive
C#C[C@]1(O)CC[C@H]2[C@@H]3CCc4cc(OC)ccc4[C@H]3CC[C@@]21C	inactive
OC1CCCCCCCCCCC1	inactive
CC(C)=CCC/C(C)=C\CO	inactive
CC1=CC2C3CC(C=C3C)C2C1 (stereo not given)	inactive
O=C(c1ccccc1)c1ccccc1O	inactive
CCCCC(CC)COP(=O)(OCC(CC)CCCC)OCC(CC)CCCC (stereo not given)	inactive
CCCCC(CC)COC(=O)c1ccc(N(C)C)cc1 (stereo not given)	inactive
c1ccc2cc(Nc3ccc(Nc4ccc5ccccc5c4)cc3)ccc2c1	inactive
Cc1cccc([N+](=O)[O-])c1C	inactive

Compound	Potency
CCCC(=O)O	inactive
Cc1ccc2c(n1)Oc1ccc(C(C)C(=O)OCC(=O)N(C)C)cc1C2 (stereo not given)	inactive
Cc1ccc(C)c(O)c1C	inactive
CCCCc1oc2ccccc2c1C(=O)c1cc(I)c(OCCN(CC)CC)c(I)c1	inactive
O=Cc1ccccc1O	inactive
OC[C@H]1O[C@@H]2O[C@H]3[C@H](O)[C@@H](O)[C@@H](O[C@H]4[C@H](O)[C@@H](O)[C@@H](O[C@H]5[C@H](O)[C@@H](O)[C@@H](O[C@H]6[C@H](O)[C@@H](O)[C@@H](O[C@H]7[C@H](O)[C@@H](O)[C@@H](O[C@H]8[C@H](O)[C@@H](O)[C@@H](O[C@H]1[C@H](O)[C@H]2O)O[C@@H]8CO)O[C@@H]7CO)O[C@@H]6CO)O[C@@H]5CO)O[C@@H]4CO)O[C@@H]3CO	inactive
Clc1nc(Cl)c(Cl)c(Cl)c1Cl	inactive
S=C(NC1CCCCC1)NC1CCCCC1	inactive
Nc1ccc(S(=O)(=O)Nc2cnc3ccccc3n2)cc1	inactive
O=c1oc(=O)c2cc3c(=O)oc(=O)c3cc12	inactive
CN(C)CCC=C1c2ccccc2CCc2ccccc21	inactive
Cc1[nH]c(=O)c(C#N)cc1-c1ccncc1	inactive
OC(CCl)CCl	inactive
COc1c(Cl)c(Cl)c(Cl)c(Cl)c1Cl	inactive
O=C(O)c1ccccc1Nc1cccc(C(F)(F)F)c1	inactive
C[C@]12CCC(=O)C=C1CC[C@@H]1[C@@H]2C(=O)C[C@@]2(C)[C@H]1CC[C@]2(O)C(=O)CO	inactive
O=C(Nc1ccc([N+](=O)[O-])cc1Cl)c1cc(Cl)ccc1O	inactive
c1cc(N(CC2CO2)CC2CO2)ccc1OCC1CO1 (stereo not given)	inactive
c1ccncc1	inactive
COC(=O)c1ccccc1	inactive
